According to PubChem BioAssay AID933 (National Center for Advancing Translational Sciences (NCATS), 2009):
Results filed as inconclusive are left out. A call without a number means that no potency is given here. Active and inactive are the calls of the source. Calls follow the shape of the dose curve; as a rule, active = well fitted activation curve with a large enough effect in the signal ratio, with a control signal flat; inconclusive = small, poorly fitted or top-dose-only effect, or a change in a side signal; inactive = flat fitted curve, though single readings scatter; the % refers to the signal ratio.

Biological target: Thyrotropin receptor (Homo sapiens) (UniProt P16473)
Test: Secondary Concentration-Response Assay for Agonists of the Thyroid Stimulating Hormone Receptor: HTRF Activity Detection;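 as to activation: HEK 293 cells stably expressing human TSHR with RO 20-1724 phosphodiesterase inhibitor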
Settings: HEK293-TSHR cells, cAMP HTRF ratio, 30 min; series mostly up to 91.7 µM
Summary of the method: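 Orthogonal confirmation in a separate TSHR-transfected HEK 293 line: cells in medium with 10 % FCS and 100 uM RO 20-1724 got compound for 30 min at room temperature. cAMP was measured by HTRF (d2-cAMP/anti-cAMP antibody), 615/660 nm emission.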
Potency is read from the fitted curve at half-maximal effect.

Chain of Thyrotropin receptor (Homo sapiens) (P16473 whole entry, looked up): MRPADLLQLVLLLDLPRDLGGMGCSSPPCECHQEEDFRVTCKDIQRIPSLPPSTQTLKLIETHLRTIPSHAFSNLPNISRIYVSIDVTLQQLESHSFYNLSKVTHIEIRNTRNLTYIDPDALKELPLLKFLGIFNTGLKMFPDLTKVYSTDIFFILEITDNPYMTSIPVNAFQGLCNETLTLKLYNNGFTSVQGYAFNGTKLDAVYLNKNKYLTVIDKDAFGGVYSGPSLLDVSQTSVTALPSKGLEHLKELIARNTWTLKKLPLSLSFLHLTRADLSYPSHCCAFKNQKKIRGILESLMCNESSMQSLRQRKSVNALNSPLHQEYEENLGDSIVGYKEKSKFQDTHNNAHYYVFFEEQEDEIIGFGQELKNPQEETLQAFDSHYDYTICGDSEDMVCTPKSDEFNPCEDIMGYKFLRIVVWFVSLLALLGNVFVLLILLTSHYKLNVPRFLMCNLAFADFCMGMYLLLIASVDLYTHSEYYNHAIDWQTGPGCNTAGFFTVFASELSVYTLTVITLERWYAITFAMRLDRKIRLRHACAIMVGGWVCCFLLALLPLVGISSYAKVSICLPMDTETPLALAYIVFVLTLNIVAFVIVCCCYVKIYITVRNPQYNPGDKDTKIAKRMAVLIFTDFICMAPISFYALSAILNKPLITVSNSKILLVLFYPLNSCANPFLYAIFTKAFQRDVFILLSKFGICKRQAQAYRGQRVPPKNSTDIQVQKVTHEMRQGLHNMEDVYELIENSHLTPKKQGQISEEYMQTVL

Row | Compound | Potency | activation
1 | COc1ccc(CN(Cc2ccccc2)C(C)=O)cc1COc1ccc(NC(C)=O)cc1 | inactive | –
2 | Cc1ccc(N(CC(=O)NCc2ccco2)S(=O)(=O)c2ccccc2)cc1 | – | 0.48% [at 0.00035 µM] (inactive)
3 | COc1cc(C2Nc3ccccc3C(=O)N2Cc2ccccc2)ccc1OCc1ccccc1 (stereo unspecified) | inactive | –
4 | COc1ccc(CN(Cc2ccccc2)C(=O)c2ccccc2)cc1COc1ccc(NC(C)=O)cc1 | 8.91 µM (active) | –
5 | O=C1c2ccccc2NC(c2ccccc2)N1c1ccc(O)cc1 (stereo unspecified) | inactive | –
6 | COCCNC(=O)C(c1ccc(C)o1)N(C(=O)c1snc(C(N)=O)c1N)c1ccc(C)cc1 (stereo unspecified) | – | -0.472% [at 0.00035 µM] (inactive)
7 | COc1ccc(C2Nc3ccc(NC(C)=O)cc3C(=O)N2Cc2cccc(Cl)c2)cc1COc1ccc(NC(C)=O)cc1 (stereo unspecified) | 7.94 µM (active) | –
8 | COc1ccc(O)c(C2Nc3ccccc3C(=O)N2Cc2ccccc2)c1 (stereo unspecified) | inactive | –
9 | CCCN1C(=O)c2ccccc2NC1c1ccc(OC)c(COc2cccc(OC)c2)c1 (stereo unspecified) | inactive | –
10 | O=C1C2C3CCCC3=C3CCCC3C2C(=O)N1c1ccc(F)cc1 (stereo unspecified) | inactive | –
11 | COc1ccc(C2Nc3ccccc3C(=O)N2c2ccccc2)cc1CSc1ccccn1 (stereo unspecified) | inactive | –
12 | COc1ccc(C2Nc3ccccc3C(=O)N2c2ccccc2F)cc1COc1ccc(NC(C)=O)cc1 (stereo unspecified) | inactive | –
13 | CCOc1cc(C(=O)N(C)c2ccccc2)cc(OCC)c1OCC | – | 1.28% [at 0.00035 µM] (inactive)
14 | CN(Cc1ccco1)C(=O)Cn1c(=O)oc2cc(S(=O)(=O)NCc3ccccc3)ccc21 | – | 0.961% [at 0.00035 µM] (inactive)
15 | COc1ccc(C(=O)N(Cc2ccccc2)Cc2cccs2)c(O)c1 | 28.2 µM (active) | –
16 | COc1ccc(C2Nc3ccccc3C(=O)N2c2ccc(C)cc2)cc1Cn1nc(C)c([N+](=O)[O-])c1C (stereo unspecified) | inactive | –
17 | CC1(C)CC(=O)C2=C(C1)OC(N)=C(C#N)C2CCc1ccccc1 (stereo unspecified) | – | -0.482% [at 0.00035 µM] (inactive)
18 | COc1ccc(C2Nc3ccccc3C(=O)N2Cc2ccco2)cc1COc1cccc(NC(C)=O)c1 (stereo unspecified) | inactive | –

Row | Compound | Potency | activation
19 | O=C1c2ccccc2NC(c2ccccc2O)N1Cc1ccccc1 (stereo unspecified) | inactive | –
20 | COc1ccc(N2C(=O)c3ccccc3NC2c2ccc(OC)c(CSc3ccccn3)c2)cc1 (stereo unspecified) | inactive | –
21 | Cc1cc(=O)[nH]c(SCCOc2ccc3c(c2)CCC3)n1 | – | 0.323% [at 0.00035 µM] (inactive)
22 | COc1ccc(CN(Cc2ccccc2)C(=O)c2ccno2)cc1COc1ccc(NC(C)=O)cc1 | inactive | –
23 | COc1cc2c(N3CCOCC3)cc(O)c(CC(=O)Nc3ccccc3)c2cc1OC | – | 0.478% [at 0.00035 µM] (inactive)
24 | COc1ccc(C2Nc3ccccc3C(=O)N2Cc2ccccc2OC)cc1COc1ccc(NC(C)=O)cc1 (stereo unspecified) | inactive | –
25 | Nc1ccccc1C(=O)NCc1ccco1 | inactive | –
26 | COc1ccc(C2Nc3ccccc3C(=O)N2Cc2ccco2)cc1COc1ccc([N+](=O)[O-])cc1 (stereo unspecified) | inactive | –
27 | COC(=O)CNC(=O)C12CC3(C)CC(C)(CC(C)(C3)C1)C2 | – | 0.274% [at 0.00035 µM] (inactive)
28 | COc1ccc(C2Nc3ccccc3C(=O)N2Cc2ccccc2)cc1COc1ccccc1F (stereo unspecified) | inactive | –
29 | COc1ccc(/C=N/O)cc1COc1ccc(NC(C)=O)cc1 | inactive | –
30 | COc1ccc2c(c1)C1(Nc3ccccc3C(=O)N1c1ccccc1)C(=O)N2 (stereo unspecified) | inactive | –
31 | O=C(COC(=O)C1c2ccccc2Oc2ccccc21)Nc1ccc2c(c1)OCO2 | – | 0.151% [at 0.00035 µM] (inactive)
32 | COc1ccc(C2Nc3ccc(NC(=O)CO)cc3C(=O)N2Cc2cccc(Cl)c2)cc1COc1ccc(NC(C)=O)cc1 (stereo unspecified) | 5.62 µM (active) | –
33 | O=C1c2ccccc2NC(c2ccc(O)cc2)N1Cc1ccco1 (stereo unspecified) | inactive | –
34 | O=C(c1cc(Br)ccc1O)N(Cc1ccco1)Cc1cccs1 | inactive | –
35 | CCOc1cc(C2Nc3ccccc3C(=O)N2c2ccccc2)c(Br)cc1OCC(=O)O (stereo unspecified) | inactive | –
36 | COc1ccc(N2C(=O)c3ccccc3NC2c2ccc(OC)c(Cn3nnc4ccccc43)c2)cc1 (stereo unspecified) | inactive | –
